Screening results (PubChem)
The list is not random: actives were taken first. Their share in the collection is about 6%.
D1 antag: Antagonist of Human D 1 Dopamine Receptor: qHTS; AID 504652, 2011; activity change, negative = inhibition, % at 10 µM; HEK293 TREx D1 cells, calcium flux, dopamine EC80; active compounds read low; D(1A) dopamine receptor (Homo sapiens), P21728; actives 3.2% (n = 360,000); in the data active means activity change below about -30%; further: on the % scale 0 is the no-effect control and ±100 the full control effect
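Compound effects on dopamine-evoked calcium signalling were measured in tetracycline-induced HEK293 Trex D1 cells. Dopamine at EC80 followed a 180 s compound pre-read, and fluorescence was tracked kinetically for 180 s more.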
D1 PAM: Potentiators of Human D1 Dopamine Receptor: qHTS; D(1A) dopamine receptor (Homo sapiens), P21728; HEK293 TREx D1 cells, calcium flux, dopamine EC20 potentiation; potentiation, % at 10 µM; actives 0.036% (n = 360,000); AID 504651, 2011; in the data active means potentiation above about 30%; further: 0% is about no effect
DRD3 antagonist: qHTS of D3 Dopamine Receptor Antagonist: qHTS. AID 652054, 2013. max response, negative = inhibition, %. D3R cells, DiscoveRx beta-arrestin luminescence, antagonist mode; active compounds read low. D(3) dopamine receptor (Homo sapiens), P35462. actives 2.5% (n = 360,000); in the data active means max response below about -50%; further: on the % scale 0 is the no-effect control and ±100 the full control effect
Target sequence (P35462 whole entry, looked up): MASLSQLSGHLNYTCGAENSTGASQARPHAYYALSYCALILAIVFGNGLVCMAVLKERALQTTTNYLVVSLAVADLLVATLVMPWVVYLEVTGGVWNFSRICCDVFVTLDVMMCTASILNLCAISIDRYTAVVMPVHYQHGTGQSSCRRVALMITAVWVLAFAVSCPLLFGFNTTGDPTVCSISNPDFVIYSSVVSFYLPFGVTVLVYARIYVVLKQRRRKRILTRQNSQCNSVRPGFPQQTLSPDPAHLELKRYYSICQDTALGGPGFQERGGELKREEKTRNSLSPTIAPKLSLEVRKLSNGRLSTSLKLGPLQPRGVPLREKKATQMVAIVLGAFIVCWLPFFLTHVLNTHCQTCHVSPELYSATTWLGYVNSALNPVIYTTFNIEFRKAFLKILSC
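Cells plated overnight at 1500 cells/well, then exposed to library compounds with dopamine controls for 90 minutes at 37 degrees C. DiscoveRx reagent added for 30–60 minutes at room temperature; luminescence read, quantitative HTS format.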
DRD3 agonist: qHTS of D3 Dopamine Receptor Agonist: qHTS; D(3) dopamine receptor (Homo sapiens), P35462; D3R DiscoveRx beta-arrestin cells, luminescence, 90 min; max activation, %; actives 0.58% (n = 410,000); AID 652048, 2013; in the data active means max activation above about 30%; further: 0% is about no effect
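Agonist mode: compounds and dopamine controls were applied to plated cells for 90 min at 37 degrees C after an overnight attachment at 1500 cells/well. Luminescent read-out followed 30 - 60 minutes at room temperature with DiscoveRx detection reagent.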
D1 ag: Allosteric Agonists of the Human D1 Dopamine Receptor: qHTS; D(1A) dopamine receptor (Homo sapiens), P21728; HEK293 T-REx D1 cells, calcium flux, agonist mode; activation, % at 2 µM; actives 1% (n = 360,000); AID 504660, 2011; in the data active means activation above about 30%; further: 0% is about no effect
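Agonism was scored from calcium flux recorded over 180 s (1 read/s) after pintool compound addition, following a 10-cycle baseline. Cells were inducible force-coupled HEK293 TREx D1, plated overnight at 30 C and loaded with no-wash calcium dye.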
The depositor's hits bear a star.

Results for CCc1ccc(-n2nc(C)c3c(C)cc(=O)n(CC(=O)Nc4ccc(OC)c(OC)c4)c32)cc1 ?
D1 antag: 25; D1 PAM: -2; DRD3 agonist: -8; D1 ag: 1

What do the screens show for `COc1ccccc1NC(=O)C1=C(C)Nc2c(C(=O)Nc3ccc(F)cc3)cnn2C1c1cccc([N+](=O)[O-])c1` (configuration not stated)?
D1 antag: 3; D1 PAM: -7; DRD3 agonist: -5; D1 ag: 1

Results for CC1CCN(C(=O)c2cnn(-c3cccc(Cl)c3)c2C2CCN(C(=O)OC(C)(C)C)CC2)CC1 ?
D1 antag: -6; D1 PAM: 2; DRD3 agonist: -13; D1 ag: 1

What do the screens show for `Cc1cccc(N(C(=O)C(F)(F)F)C(C(=O)NC2CCCCC2)c2cccs2)c1` (configuration not stated)?
DRD3 antagonist: -20; DRD3 agonist: -1

What do the screens show for `Cc1ccc(C)c(-n2cc(CNC(C)Cn3cncn3)c(-c3ccccc3)n2)c1` (configuration not stated)?
D1 antag: -10; D1 PAM: -1; DRD3 antagonist: 3; DRD3 agonist: 0; D1 ag: 2

How did Cc1cccc(OCCNc2cc(N3CCN(C)CC3)ccc2[N+](=O)[O-])c1 do in these assays?
D1 antag: -18; D1 PAM: -9; DRD3 antagonist: -65*; DRD3 agonist: -50; D1 ag: 12

Results for CCCCC1=CC2=C(c3ccco3)C(=O)C(C)(OC(=O)c3ccc(OC)cc3)C(=O)C2=CN1CCCOC(C)C (configuration not stated) ?
D1 antag: 9; D1 PAM: 0; DRD3 antagonist: -83*; DRD3 agonist: -18; D1 ag: 3

Results for CCOC(=O)c1sc(N2C(=O)c3oc4ccc(F)cc4c(=O)c3C2c2ccc(O)cc2)nc1C (configuration not stated) ?
D1 antag: 8; D1 PAM: -1; DRD3 agonist: 4; D1 ag: 1

What do the screens show for `CCCCNc1c(-c2ccc(SC3CCCCC3)cc2)nc2cnccn12`?
DRD3 antagonist: 106; DRD3 agonist: 40*

Results for COC(=O)C1=C(N)Oc2cc(C)n(C)c(=O)c2C1c1ccc(Cl)c(Cl)c1 (configuration not stated) ?
D1 antag: -33*; D1 PAM: -3; DRD3 antagonist: -9; DRD3 agonist: 1; D1 ag: 0

Results for CCOC(=O)C1CCCN(CCC(=O)Nc2ccccc2)C1 (configuration not stated) ?
D1 antag: 3; D1 PAM: -8; DRD3 antagonist: -8; DRD3 agonist: -13; D1 ag: -1

Results for Cc1ccccc1CSc1nc2c(sc3ccccc32)c(=O)n1CCCOC(C)C ?
D1 antag: 15; D1 PAM: 0; DRD3 agonist: -11; D1 ag: 2

What do the screens show for `CC1(C(=O)NCc2ccccc2)Cc2c(-c3ccc(C(N)=O)cc3)ccnc2O1` (configuration not stated)?
DRD3 antagonist: inconclusive; DRD3 agonist: 58*

Results for COc1ccc2[nH]c3c(=O)n(/N=C/[C@H]4C(C)C=C(C)CC4C)c(=O)[nH]c3c2c1 (some centres not stated) ?
D1 antag: 2; D1 PAM: -2; DRD3 antagonist: -22; DRD3 agonist: 0; D1 ag: -2

What do the screens show for `Cc1cccc(C2(c3cccc(C)c3)CC2C(=O)Nc2ccc([N+](=O)[O-])cc2O)c1` (configuration not stated)?
D1 antag: -33*; D1 PAM: -5; DRD3 antagonist: -70*; DRD3 agonist: -10; D1 ag: 12

How did Cc1ccc(C)c(NC(=O)CN(C)S(=O)(=O)c2cccc3nsnc23)c1 do in these assays?
D1 antag: -7; D1 PAM: -2; DRD3 agonist: -15; D1 ag: -1

Results for COc1ccc(CCNC(=O)C(=O)NCC2OCCCN2S(=O)(=O)c2cc(C)ccc2C)cc1 (configuration not stated) ?
D1 antag: -44*; D1 PAM: 3; DRD3 antagonist: 16; DRD3 agonist: 5; D1 ag: 1

Results for CC(C)Cn1c(-c2ccco2)nc2c(c(=O)c3ccccc3n2C)c1=O ?
D1 antag: -17; D1 PAM: -5; D1 ag: 6

How did CCOC(=O)c1c(-c2ccccc2)csc1NC(=O)/C(C#N)=C/c1ccc(OC)c(OC)c1 do in these assays?
D1 antag: 1; D1 PAM: -4; DRD3 antagonist: 0; DRD3 agonist: -5; D1 ag: 9

Results for Cc1ccc(C)c(Nc2nc3nonc3nc2Nc2cccc(C)c2C)c1 ?
D1 antag: -31*; D1 PAM: -2; DRD3 agonist: -7; D1 ag: 8

How did O=C(Cn1cc(SCc2ccc(F)cc2)c2ccccc21)N1CCCC1 do in these assays?
D1 antag: -30*; D1 PAM: -5; DRD3 agonist: -24; D1 ag: 6
